Measured values: PubChem BioAssay (Tox21)
Inconclusive results are not listed. Unmarked numbers belong to inactive results. The call rests on the fitted dose curve; in most records, active means well fitted cell-killing curve with a large enough effect in the repeat runs; inconclusive means weak or mixed curves; inactive means flat fitted curve, though single readings scatter.

Experiment: qHTS RealTime-Glo MT Cell Viability Assay in HepG2 cells - 24 hour (AID 1224867); further: nearly all actives have a fitted effect of over 50% in size
Settings: RealTime-Glo luminescence; series mostly up to 76.8 µM; activity change, negative = cytotoxicity: at the top concentration
Text: U.S. Tox21 Program National Center for Advancing Translational Sciences [NCATS] NIH Chemical Genomics Center [NCGC] U.S. Environmental Protection Agency [EPA] National Institutes of Environmental Health Sciences [NIEHS] National Toxicology Program [NTP] U.S. Food and Drug Administration [FDA] Tox21 Assay Overview: Measure of cell viability is critical in the cell-base assay. Analysis of cell viability is necessary for the characterization of cell responses to cytotoxic drugs and environmental stress. A RealTime-Glo MT Cell Viability Assay to monitor cell viability in real time of continues cell culture during 40 hours of compound treatment was used to screen Tox21 10K library compounds in HepG2 cells. The RealTime-Glo MT Cell Viability Assay is a nonlytic, homogeneous, bioluminescent method to measure cell viability in real time using a simple, plate-based method. The assay involves adding NanoLuc luciferase and a cell-permeant prosubstrate to cells in culture. Viable cells reduce the proprietary prosubstrate to generate a substrate for NanoLuc luciferase. This substrate diffuses from cells into the surrounding culture medium, where it is rapidly used by the NanoLuc Enzyme to produce a luminescent signal. The signal correlates with the number of viable cells, making the assay well suited for cytotoxicity studies.
Tox21 Assay Protocol Summary: The mixture of HepG2 cell suspension and reagents were dispensed at 600cells/6 ul/well in 1536-well tissue culture treated black solid bottom plates using a Multidrop dispenser. After the assay plates were incubated at a 37 C/5% CO2 incubator for 5 hours, 23 nL of compounds dissolved in DMSO, positive and negative controls was transferred to the assay plate by a pintool work station. The plates were incubated at 37 C for 40 hours. The luminescence intensity were measured at 0h, 8h, 16h, 24h, 32h and 40h time points using ViewLux plate reader during compound treatment.
On the % scale 0 is the no-effect control and ±100 the full control effect.

Row | Compound | activity change, negative = cytotoxicity
1 | CN(C)CCCN(C)C | 0.293% [at 6.97 µM]
2 | CCN1CCN(C(=O)N[C@@H](C(=O)N[C@@H]2C(=O)N3C(C(=O)O)=C(CSc4nnnn4C)CS[C@H]23)c2ccc(O)cc2)C(=O)C1=O | -0.489% [at 35.3 µM]
3 | CCCCN1C(=O)c2ccccc2C1=O | -7.25%
4 | Cc1nnc(C(=O)NC(C)(C)c2nc(C(=O)NCc3ccc(F)cc3)c(O)c(=O)n2C)o1 | -4.72% [at 35.3 µM]
5 | CCCCCC(=O)CC | 5.4%
6 | CCCCCCCCCCCCCCCCN(C)C | -0.0663% [at 6.97 µM]
7 | NS(=O)(=O)c1cc2c(cc1C(F)(F)F)NCNS2(=O)=O | 0.605% [at 35.3 µM]
8 | Cc1nc2ccc(Cl)cc2[nH]1 | 3.85%
9 | CC(C)(C)NCC(O)COc1cccc2c1CCC(=O)N2 (stereo not given) | 0.621% [at 35.3 µM]
10 | CCCCCCCCCCCBr | 0.131% [at 35.3 µM]
11 | CCCCCCCCCCCCCCBr | 4.16%
12 | Cc1ccc(S(=O)(=O)NC(=O)NN2CC3CCCC3C2)cc1 (stereo not given) | 3.36% [at 35.3 µM]
13 | CCCCNCC | -0.824%
14 | CC(=O)OC1CCC(C(C)(C)C)CC1 (stereo not given) | -0.274%
15 | Nc1cc(S(=O)(=O)O)ccc1O | 0.358%
16 | Cc1ccc(O)c(C(=O)c2ccccc2)c1 | -8.39%
17 | CC(C)c1cc(C(C)C)cc(C(C)C)c1 | 1.42%
18 | CN1C(CCl)Nc2cc(Cl)c(S(N)(=O)=O)cc2S1(=O)=O (stereo not given) | -0.343% [at 35.3 µM]
19 | Cc1cc(O)c(Cl)cc1C | -3.62%
20 | Clc1ccc2c(c1)Nc1ccccc1S2 | 1.19% [at 35.3 µM]

Row | Compound | activity change, negative = cytotoxicity
21 | C/C=C(\C)C=O | 1.74%
22 | COc1ccc(Cl)cc1C | 0.5%
23 | O=C(c1ccccc1)c1cccc(O)c1 | -2.01%
24 | O=C(O)COc1ccc2ccccc2c1 | 4.26%
25 | O=C(O)Cc1c(Cl)ccc(Cl)c1Cl | 1.14%
26 | COc1cnc(NS(=O)(=O)c2ccc(N)cc2)nc1 | 0.286% [at 35.3 µM]
27 | O=C1CC2(CCCC2)CC(=O)N1CCNCC1COc2ccccc2O1 (stereo not given) | 0.916% [at 35.3 µM]
28 | Cc1cc2c(cc1CC(=O)c1sccc1S(=O)(=O)Nc1onc(C)c1Cl)OCO2 | -0.0954% [at 35.3 µM]
29 | CN(C)CCc1c[nH]c2ccc(CS(=O)(=O)N3CCCC3)cc12 | -0.366% [at 35.3 µM]
30 | CCCCC(O)/C=C(C)/C=C/C=C/C(=O)N1CCCC1=O (stereo not given) | 0.864% [at 35.3 µM]
31 | CN(C)CCc1c[nH]c2ccc(C[C@H]3COC(=O)N3)cc12 | -0.0072% [at 35.3 µM]
32 | O=C[C@@H](O)[C@H](O)[C@H](O)CO | 0.553%
33 | CC(=O)Nc1ccc(OCCOCCOc2ccc(NC(C)=O)cc2)cc1 | 1.45% [at 35.3 µM]
34 | C/C=C(\C)C(=O)OC/C=C(\C)CCC=C(C)C | -1.78%
35 | C/C=C/C(=O)CCCC | 1.22%
36 | O=Cc1ccc(C(=O)O)cc1 | 3.93%
37 | CCCCCCCCC1CO1 (stereo not given) | 1.12%
38 | N#Cc1ccccc1C#N | 0.881%
39 | NCC1CCC(C(=O)Oc2ccc(CCC(=O)O)cc2)CC1 (stereo not given) | 1.75% [at 35.3 µM]
40 | C=CC(C)(CCC=C(C)C)OC(=O)C(C)C (stereo not given) | 2.59%
